Bioassay records from PubChem BioAssay.
An excerpt weighted towards active compounds, which were near 3.5% of everything screened.
Anthrax LF inh2 = Bacillus anthracis LF protease inhibitors, primary screen, biochemical, multiplex microsphere, MLPCN library; Lethal factor (Bacillus anthracis), P15917; multiplex microsphere protease cleavage assay; inhibition, % at 10 µM; 360,000 compounds, 0.12% hits; AID 588501, 2011
BoNT A protease = BoNT/A light chain protease inhibitors, primary screen, biochemical, flow cytometry, MLPCN library. 360,000 compounds, 0.17% hits. multiplex microsphere protease substrate cleavage. Botulinum neurotoxin type A light chain protease (Clostridium botulinum A str. ATCC 3502). AID 588499, 2011. inhibition, % at 10 µM
Bead autofluor = compound fluorescence in toxin protease inhibitor counterscreen; compound autofluorescence counterscreen, microsphere flow cytometry; stronger effect = higher value; fluorescence intensity (test concentration not listed); 360,000 compounds, 3.1% hits; in the data active means fluorescence intensity above about 16000; inconclusive means no clear call, values can overlap the other calls
BoNT-F LC inh = BoNT/F light chain protease inhibitors, primary screen, biochemical, flow cytometry, MLPCN library; Botulinum neurotoxin type F light chain protease (Clostridium botulinum); Multiplex microsphere protease cleavage assay; inhibition, % at 10 µM; 360,000 compounds, 0.22% hits; AID 588497, 2011; in the data active means inhibition above about 35%, passing the limit was not always enough; inconclusive means no clear call, values can overlap the other calls
Each line names hits and unclear results; the compound was inactive in the other large screens. Unless noted, no stated cut-off is given here; in the data, active means inhibition above about 30%; inconclusive means no clear call, values can overlap the other calls; inactive means below that.

COc1nc(OCC#N)nc(N2CCCCC2)n1	none
O=C(NCC1CCCO1)c1ccc(Br)c(S(=O)(=O)N2CCOCC2)c1 (stereo unspecified)	none
CCc1nc(N2CCCCC2)c2oc3ccccc3c2n1	Bead autofluor 23515
CC(=O)Nc1ccc(NC(=O)c2cc(=O)c3ccccc3o2)cc1	none
CCN(C(=O)Cc1c(C(=O)O)[nH]c2ccccc12)c1cc(OC)ccc1OC	Bead autofluor 20129
COc1ccc2c(c1)O/C(=C\c1sccc1C)C2=O	BoNT-F LC inh 40
NC(=O)COC(=O)CCCc1nc2ccccc2s1	Bead autofluor 21657
O=C(NNc1ccc([N+](=O)[O-])cc1)C12CC3CC(CC(C3)C1)C2	Bead autofluor 20243
COc1ccc(S(=O)(=O)N2CCN(C(=O)c3c(C)nn(-c4ccccc4)c3C)CC2)cc1	none
CCc1ccccc1NC(=O)CN(C)C(=O)COC(=O)c1c(Cl)cccc1Cl	none
Cn1c(CN2CCCC2)c(C#N)c2ccccc21	none
O=C(c1cc(-c2cccs2)on1)N1CCN(c2ccc(F)cc2)CC1	Bead autofluor 21562
O=C(CN1CCCCCC1)Nc1cccc(Br)c1	Bead autofluor 20288
CC(C)N1CC(=O)N2CSCC2C1=O (stereo unspecified)	none
O=C(c1ccccc1)N1CCC2(CC1)OCCO2	none
Cc1ccccc1CC(=O)N(CCN(C)C)CC1CCCN(Cc2ccccc2F)C1 (stereo unspecified)	none
O=C(Nc1ccc(Br)cc1)c1ccc(F)c(S(=O)(=O)N2CCN(c3ccccn3)CC2)c1	none
Clc1cccc(N2CCNCC2)c1Cl	Bead autofluor 19873
Cc1c(C(=O)N2CCN(S(=O)(=O)c3ccccc3)CC2)oc2ccccc12	none
COc1ccc2c(c1)Cc1c-2cc(Br)c(N)c1Br	none
COc1ccccc1N1CCN(S(=O)(=O)c2ccc(Br)s2)CC1	Bead autofluor 22653
O=C(NCc1ccccc1F)C1CC(=O)N(c2ccc3c(c2)OCCO3)C1 (stereo unspecified)	Bead autofluor inconclusive
Cc1cn(C(=O)c2ccccc2)c(=S)n1-c1ccc(Cl)cc1	Bead autofluor 17230
Cc1ccc(C)c(NC(=S)N2CCC(N(C)CC3CCCO3)CC2)c1 (stereo unspecified)	none
COC(=O)C(C)Sc1nnc(-c2ccncc2)o1 (stereo unspecified)	BoNT A protease inconclusive, Bead autofluor 21757
O=C1NC[C@@H](CCCCN2C[C@H](Cc3ccc(O)cc3)N(CC3CCCCC3)C(=O)C2=O)N(CCc2ccccc2)C1=O	none
O=[N+]([O-])c1cccc(SSc2cccc([N+](=O)[O-])c2)c1	none
O=C(Nc1ccccc1-c1ccccc1NC(=O)c1ccco1)c1ccco1	none
COc1ccc(CNCCSc2nnnn2C)cc1OC	Bead autofluor 19838
COc1ccc(CCNC(=O)c2ccc(NC(=O)CC3SC(N4CCCC4)=NC3=O)cc2)cc1OC (stereo unspecified)	none
CC(=NCc1ccc(F)cc1)c1c(O)n(C)c(=O)n(C)c1=O	BoNT A protease inconclusive, Bead autofluor 19909
CN1C(=O)C2(Nc3ccccc3-c3nc4ccccc4n32)c2ccccc21 (stereo unspecified)	Bead autofluor 23406
CCN(CC)c1nc2n(c(=O)n1)CCN2CC	Bead autofluor 21466
COCCOC1CCN(C(=O)c2cc(COc3ccc(F)cc3F)on2)CC1	none
Cn1cccc1C(=O)OCC(=O)c1c[nH]c2ccccc12	none
O=C(c1ccco1)N1CCCC(c2nc(-c3ccc(S(=O)(=O)NCc4ccccc4)cc3)no2)C1 (stereo unspecified)	Bead autofluor 22212
CCc1c(C(=O)NC(C)C2CCCO2)csc1C (stereo unspecified)	none
N#Cc1cc2c(nc1SCC(=O)Nc1nccs1)CCCCC2	Bead autofluor 20116
O=C(CN1CCN(Cc2ccccc2)C1=O)NCCCN1CCOCC1	none
O=C(O)Cn1cc(C(=O)c2cccs2)c2ccccc21	none
CC(=O)Nc1c(O)nc(SCC(=O)Nc2sc3c(c2C#N)CCCCCC3)[nH]c1=O	Bead autofluor 19485
COc1ccc(CC(=O)N(C)CC(=O)Nc2ccc(F)cc2)cc1S(=O)(=O)N1CCOCC1	none
CCCn1c(=S)[nH]c2cc(OC)c(OC)cc2c1=O	Bead autofluor 22976
CC(C)NC(=O)C1(C)CCN1C(=O)c1ccccc1Oc1ccccc1 (stereo unspecified)	none
COC(=O)/C=C(\C)NC(=O)c1ccc(F)cc1	none
Cc1cc(C)cc(Cn2cc(CN3CC(N4CCCCC4)CS3(=O)=O)nn2)c1 (stereo unspecified)	none
Cc1nc(Nc2ccccc2)[nH]c(=O)c1CCC(C)C	none
COc1ccc(-c2cnn3c(N)c(S(=O)(=O)c4ccccc4)cnc23)cc1	Bead autofluor 20604
CCc1ccc(CNCCSc2nnnn2C)cc1	Bead autofluor 23525
Cn1c(CSCc2ccc(Cl)cc2)nnc1SCC(=O)Nc1nccs1	Bead autofluor 16354
CCOC(=O)C(Sc1nnc(-c2ccncc2)o1)C(C)=O (stereo unspecified)	Bead autofluor 16214
CN1CCN(C(=O)c2ccc(-c3cccs3)s2)CC1	BoNT-F LC inh inconclusive
CNC(=O)c1nn(-c2ccc(C)cc2)ccc1=O	none
CCS(CC)=NS(=O)(=O)c1ccc(NC(C)=O)cc1	BoNT-F LC inh 37
CCN(CC)CCC(O)(c1ccccc1)C1CCCCC1 (stereo unspecified)	Bead autofluor 60438, BoNT-F LC inh inconclusive
C=CCn1c(Cc2cccs2)nnc1SCC(=O)c1ccc2ccccc2c1	BoNT A protease inconclusive, Bead autofluor 23327
COc1ccc(/C=N/Nc2nnc(-c3ncc[nH]3)c3ccccc23)cc1	Bead autofluor 21400
Cc1ccc(NC(=O)c2cc3nc(C)cc(C)n3n2)cc1	Bead autofluor 20310
COc1ccccc1CNC(=O)C(CCSC)NS(=O)(=O)c1ccc2c(c1)oc(=O)n2C (stereo unspecified)	none
Cc1nc(SCC(=O)Nc2ccc3c(c2)OCCO3)c2oc3ccccc3c2n1	Bead autofluor 20676
Cc1cn([C@H]2C[C@H](O)[C@@H](/C=C/C(=O)NCCC(c3ccccc3)c3ccccc3)O2)c(=O)[nH]c1=O	none
O=C(Nc1cc(C(=O)N2CCCC2)ccc1N1CCCC1)C1CC1	BoNT A protease inconclusive, Bead autofluor 22662
O/N=C/c1ccc2ccccc2n1	BoNT-F LC inh 40.7
COC(=O)c1sccc1NC(=O)c1c(C)noc1C	Bead autofluor 23485
COc1ccc(C(=O)N/C(=C/c2cccs2)C(=O)NCCCn2ccnc2)cc1OC	Bead autofluor 20263
